Rows were chosen to be rich in hits. Some 3.2% of all compounds tested hit in one or more screens of this group.
CRFBP-R2 block – CRF-BP/CRF-R2 complex antagonism; HEK293 CRF-R2/CRF-BP, CRF-induced calcium fluorescence; inhibition, % at 11.8 µM; hit rate 0.59% among 350,000; AID 588475;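 active means inhibition of the ligand-induced calcium signal above about 50% at the single tested concentration, limit read from the data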
PfG6PD inh – PfG6PD (Plasmodium falciparum) enzyme inhibition. PfGluPho enzyme, NADPH resazurin-diaphorase fluorescence. inhibition, % at 20 µM. hit rate 0.78% among 350,000;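 active means inhibition reaching at least a set limit at 20 µM in the primary screen, cut at about 59% in these data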
CRFBP-R2 agonist – CRF-BP/CRF-R2 complex agonism; hit rate 0.46% among 350,000; AID 588473; activation, % at 13.2 µM; HEK293 CRF-R2/CRF-BP, calcium dye fluorescence (FLIPR); percent of saturating CRF peptide response;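 active means activation of at least 50%, plus an integration ratio under a set limit after plate pattern correction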
aDG glyco up – alpha-DG glycosylation activation. Pro5-aDG cells, alpha-DG glycosylation AlphaScreen (IIH6); 0% Pro5, 100% B10-LARGE cell signal. activation, % at 10 µM. hit rate 0.22% among 360,000;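 active means activation of at least 8% versus controls, or a plate z-score of at least 8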;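 further: Pro5 are CHO cells carrying HIG-tagged alpha-DG that lacks glycosylation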
H9c2 protect – modulators protecting cardiomyocytes from myocardial damage. protection from H2O2 cell death, % at 20 µM. AID 588492. hit rate 0.63% among 360,000. H9c2 cardiomyocytes, H2O2 injury protection, ATPLite, 2 h;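 active means compounds giving at least 50% protection of heart cells from peroxide-induced death in the single-dose screen, raw or plate-pattern-corrected value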
FAS TE block – blocks the thioesterase domain of human fatty acid synthase; P49327; recombinant FAS-TE, OMFH fluorogenic substrate, fluorescence endpoint; inhibition, % at 15 µM; hit rate 0.67% among 360,000;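 active means compounds whose normalised, plate-corrected inhibition of enzyme fluorescence in the single-dose primary screen is 50% or more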
aDG conf – alpha-DG glycosylation activation, confirmation; shares compounds with aDG glyco up; Pro5-aDG cells, IIH6 AlphaLISA; scaled to LARGE-overexpressing B10 cells as 100%; hit rate 17% among 600; activation, % at 10 µM (by protocol); AID 651671;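 active means activation of at least 7% in one or more replicates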;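 further: cells exposed to compound for two days before detection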
Each line names hits and unclear results; the compound was inactive in the other large screens (follow-up assays come after a bar, where shown).

Cc1cc(C)cc(N=Cc2[nH]c3ccc(Br)c(Cl)c3c2O)c1	CRFBP-R2 agonist 197.0, aDG glyco up 5.9 | aDG conf inactive
O=C(Nc1ccccc1Cl)C1C(c2ccccc2)C1(Cl)Cl (stereo unspecified)	aDG glyco up 6.2 | aDG conf inactive
O=C(Nc1nc(-c2ccccc2)c(-c2ccccc2)s1)c1ccc(S(=O)(=O)N2CCCCC2)cc1	none
CCN(CC)CCn1c(=N)n(CC(=O)c2ccc(C)cc2)c2ccccc21	aDG glyco up 3.8 | aDG conf 10.6
CCCCn1c(N)c(N(CCC(C)C)C(=O)COC(=O)Cc2ccc(Cl)cc2)c(=O)[nH]c1=O	none
COC(=O)COc1ccc(S(=O)(=O)Nc2ccc(C(N)=O)cc2)cc1Cl	aDG glyco up 77.2 | aDG conf inactive
Cc1ccc(S(=O)(=O)N(C)/N=C2/C(=O)N(CC(=O)O)c3ccccc32)cc1	none
COc1ccc(CCNC(=O)c2cc3c(=O)n4ccccc4nc3n(CCN3CCOCC3)c2=N)cc1	aDG glyco up 8.1 | aDG conf inactive
CCCCn1c(N)c(N(CC(C)C)C(=O)COC(=O)C2(c3ccccc3)CC2)c(=O)[nH]c1=O	none
Oc1ccc(C[C@H]2CNC(=S)N2CC2CCCN2C[C@H](Cc2ccc(O)cc2)N2C[C@H](Cc3ccccc3)N(CC3CCCCC3)C2=S)cc1 (stereo partly specified)	aDG glyco up 8.9 | aDG conf inactive
CC(=O)c1ccc(NC(=O)C2CCCC2)cc1	aDG glyco up 2.1 | aDG conf inactive
Cn1nccc1C(=O)Nc1cc(Cl)ccc1Cl	aDG glyco up 2.7 | aDG conf inactive
O=C(CN1C(=O)NC2(CCCC2)C1=O)N1CCN(S(=O)(=O)c2ccccc2[N+](=O)[O-])CC1	none
Cc1ccc(C)c(NC(=O)CCC(=O)N/N=C/c2cccnc2)c1	none
Cc1cccc(C)c1NC(=O)C1(C)CN(S(C)(=O)=O)CC(=O)N1CCc1ccccc1F (stereo unspecified)	none (no result: CRFBP-R2 block, PfG6PD inh, CRFBP-R2 agonist, H9c2 protect, FAS TE block)
O=C(NNc1ccnc2cc(Cl)ccc12)C1CCCCC1	aDG glyco up 10 | aDG conf inactive
O=C(COc1ccc(Cl)cc1)Nc1cccc(-c2ccc3nncn3n2)c1	aDG glyco up 3.5 | aDG conf inactive
Cc1ccc2c(c1)/C(=N/OS(=O)(=O)c1ccccc1)CCS2	none
CNC[C@@H]1Oc2cc(Br)ccc2S(=O)(=O)N([C@@H](C)CO)C[C@@H]1C	none
COc1c2c(c(C)c3c1C(=O)OC3)O[C@@]1(C)CC[C@@]3(O)C(C)(C)OC(=O)CC[C@]3(C)[C@H]1C2	none
O=C(CNC(=O)c1ccccc1F)NCc1ccncc1	aDG glyco up 5.9 | aDG conf inactive
C=CCNc1nc(Cl)nc(Nc2ccccc2)n1	none
Cc1cccc(NC(=O)c2cc(-c3cccnc3)nc3c(C)cccc23)n1	none
COc1cc(NC(=O)CNC(=O)Cn2c(C)cc3ccccc3c2=O)cc(OC)c1OC	aDG glyco up 3.3 | aDG conf inactive
Nc1nnc(-c2ccc([N+](=O)[O-])o2)s1	aDG glyco up 7.9 | aDG conf 4.0
CC(C)C(=O)N1CCN(c2ccc(NC(=O)c3cccs3)cc2Cl)CC1	none
COc1cc(O)c2c(c1)OC(c1ccc(O)cc1)CC2=O (stereo unspecified)	aDG glyco up 12.7 | aDG conf inactive
Cc1ccc(C2(c3noc(CN4CCC(c5ccncc5)CC4)n3)CCCC2)cc1	aDG glyco up 6.0 | aDG conf inactive
Cc1cncn1CCc1nc2c3ccccc3nc(SCC(=O)Nc3cccc(Cl)c3)n2n1	aDG glyco up 8.7 | aDG conf 5.3
O=C(Nc1cc(S(=O)(=O)N2CCOCC2)ccc1N1CCOCC1)c1ccc([N+](=O)[O-])s1	none
Nc1nc(-c2c[nH]c3ccccc23)cs1	aDG glyco up 9.1, H9c2 protect 49.3 | aDG conf inactive
Cc1sc2nc(COC(=O)c3ccc(O)cc3)[nH]c(=O)c2c1C	none
Cc1ccc(N(CC(=O)NC(C)c2ccccc2)S(=O)(=O)c2c(C)n[nH]c2C)cc1 (stereo unspecified)	aDG glyco up 5.6 | aDG conf inactive
